Data reported in PubChem BioAssay (Tox21).
Results filed as inconclusive are left out. The source made the active and inactive calls. Unless noted, the call rests on the fitted dose curve; in most records, active means well fitted curve in the direction sought with a large enough effect in the repeat runs; inconclusive means weak or mixed curves; inactive means no such curve, though single readings can be large; an effect the other way counts as inactive or inconclusive.

Experiments:
[1] = qHTS assay for small molecules that induce genotoxicity in human embryonic kidney cells expressing luciferase-tagged ATAD5 (AID 651632); further: nearly all actives have a fitted effect of over 15% in size; further: potency means the concentration at half of the fitted maximal effect
Procedure, shortened: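 Concentration-response screen for ATAD5 upregulation in HEK293T luciferase reporter cells; 16 hr treatment at 37C, then luminescence after 30 min with Amplite at room temperature.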

[2] = qHTS assay for small molecules that induce genotoxicity in human embryonic kidney cells expressing luciferase-tagged ATAD5 - cell viability (AID 651634; calls by dose curve; further: nearly all actives have a fitted effect of over 25% in size; further: potency means the concentration at half of the fitted maximal effect)
Procedure, shortened: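 15.5 hr compound or vehicle exposure of HEK293T cells expressing luciferase-tagged ATAD5 at 37C; live-cell protease activity is read by fluorescence after 30 min of CellTiter-Fluor.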

[3] = qHTS assay for small molecule disruptors of the mitochondrial membrane potential - cell viability (AID 720634; calls by dose curve;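 further: human HepG2 liver cancer cells; nearly all actives have a fitted effect of over 20% in size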)
Procedure, shortened: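 In this qHTS format, HepG2 cells plated overnight were pinned with compound, incubated 1 hr, and assayed for ATP luminescence with CellTiter-Glo after m-MPI dye addition.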

[4] = qHTS assay for small molecule disruptors of the mitochondrial membrane potential (AID 720635); further: potency means the concentration at half of the fitted maximal effect
Procedure, shortened: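 HepG2 cells (2,000/well) attached overnight at 37C, then took compound for 1 hr at 37C, 5% CO2. Mito-MPS dye was added for 30 min; fluorescence was read at 490/535 nm (monomers) and 540/590 nm (aggregates).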

[5] = qHTS assay to test for compound auto fluorescence at 590 nm (red) in HepG2 cells (AID 720674)
Procedure, shortened: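 Intrinsic compound fluorescence in the red window (Ex/Em 540/590 nm) is measured in attached HepG2 cells exposed for 1 hr, DMSO vehicle as baseline, benchmarked to Rose Bengal sodium.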

[6] = qHTS assay to test for compound auto fluorescence at 535 nm (green) in HepG2 cells (AID 720675)
[7] = qHTS assay to test for compound auto fluorescence at 460 nm (blue) in HEK293 cells (AID 720678)
Procedure, shortened: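 Auto fluorescence in the blue band was quantified as triamterene equivalency. HEK293 cells were seeded at 2,000/well, dosed after a 4-5 hr attachment, and kept overnight at 37C before the 405/460 nm reading.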

[8] = qHTS assay to test for compound auto fluorescence at 590 nm (red) in HEK293 cells (AID 720679)
Procedure, shortened: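 Autofluorescence equivalency to Rose Bengal sodium, 540/590nm, in HEK293 cells exposed overnight to 23 nL compound per well.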

[9] = qHTS assay to test for compound auto fluorescence at 535 nm (green) in HEK293 cells (AID 720680)
[10] = qHTS assay to test for compound auto fluorescence at 460 nm (blue) in HEK293 cell free culture (AID 720681)
Procedure, shortened: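 Test compounds were pinned into cell-free culture medium (DMEM with 10% FBS) and fluorescence was read directly at Ex/Em 405/460 nm. Signals were expressed as fluorescence equivalents of triamterene, with DMSO vehicle as control.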

[11] = qHTS assay to test for compound auto fluorescence at 535 nm (green) in HEK293 cell free culture (AID 720682)
Procedure, shortened: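 Measurement is a direct plate read of green fluorescence (485 nm in, 535 nm out) after compound addition to serum-supplemented DMEM lacking cells, with fluorescein used to express intensities.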

[12] = qHTS assay to test for compound auto fluorescence at 590 nm (red) in HEK293 cell free culture (AID 720683)
Procedure, shortened: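 Tox21 10K library compounds were pinned into cell-free DMEM with 10% FBS and fluorescence was read at excitation 540 nm. Activity is expressed as Rose Bengal sodium equivalency.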

[13] = qHTS assay to test for compound auto fluorescence at 590 nm (red) in HepG2 cell free culture (AID 720684)
Procedure, shortened: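 Ex 540 / Em 590 nm read of compound in cell-free MEM (10% FBS). Rose Bengal sodium reference.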

[14] = qHTS assay to test for compound auto fluorescence at 460 nm (blue) in HepG2 cell free culture (AID 720685)
Procedure, shortened: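 Cell-free plates of MEM plus 10% FBS received 23 nL compound or DMSO vehicle; blue-channel (405/460 nm) intensity scored against triamterene as reference fluorophore.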

[15] = qHTS assay to test for compound auto fluorescence at 535 nm (green) in HepG2 cell free culture (AID 720686)
[16] = qHTS assay to test for compound auto fluorescence at 460 nm (blue) in HepG2 cells (AID 720687)
Procedure, shortened: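 Cells (2,000/well in MEM with 10% FBS) attached overnight at 37 C, then were exposed to compound or DMSO for 1 hr at 37 C, 5% CO2. Fluorescence read at Ex/Em 405/460 nm, expressed as triamterene-equivalent signal.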

[17] = target: Glucocorticoid receptor (Homo sapiens) (UniProt P04150); assay: qHTS assay to identify small molecule antagonists of the glucocorticoid receptor (GR) signaling pathway (AID 720692; active means well fitted inhibition curve with a large enough effect in the signal ratio in the repeat runs, not every such curve was filed as active; the % refers to the signal ratio; further: potency means the concentration at half of the fitted maximal effect)
Glucocorticoid receptor (Homo sapiens), sequence (P04150 whole entry, looked up): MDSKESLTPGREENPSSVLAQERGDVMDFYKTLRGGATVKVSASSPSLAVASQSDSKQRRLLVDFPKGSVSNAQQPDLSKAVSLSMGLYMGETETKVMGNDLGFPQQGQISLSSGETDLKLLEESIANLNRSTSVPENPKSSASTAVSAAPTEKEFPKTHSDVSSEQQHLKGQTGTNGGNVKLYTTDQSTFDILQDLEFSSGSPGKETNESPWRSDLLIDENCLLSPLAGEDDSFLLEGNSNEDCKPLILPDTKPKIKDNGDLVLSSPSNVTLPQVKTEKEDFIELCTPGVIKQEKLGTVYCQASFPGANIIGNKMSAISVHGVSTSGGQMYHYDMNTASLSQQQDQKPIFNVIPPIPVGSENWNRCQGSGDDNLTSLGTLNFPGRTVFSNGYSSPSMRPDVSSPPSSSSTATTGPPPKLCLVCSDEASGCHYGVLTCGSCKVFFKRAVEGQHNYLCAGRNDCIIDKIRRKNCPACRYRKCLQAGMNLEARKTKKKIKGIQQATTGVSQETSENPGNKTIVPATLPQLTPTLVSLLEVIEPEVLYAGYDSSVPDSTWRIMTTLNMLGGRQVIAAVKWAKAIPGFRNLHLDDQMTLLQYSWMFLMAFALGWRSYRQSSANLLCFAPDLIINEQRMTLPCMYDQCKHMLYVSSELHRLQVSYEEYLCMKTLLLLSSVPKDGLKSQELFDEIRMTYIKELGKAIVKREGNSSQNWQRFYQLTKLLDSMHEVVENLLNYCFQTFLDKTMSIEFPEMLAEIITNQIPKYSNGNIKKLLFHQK
Procedure, shortened: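 Tox21 10K library screened in concentration-response for blockade of dexamethasone (5 nM final)-induced GRE-bla reporter activity in HeLa cells; 18 h treatment, fluorescence read.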

[18] = target: Glucocorticoid receptor (Homo sapiens) (UniProt P04150); assay: qHTS assay to identify small molecule agonists of the glucocorticoid receptor (GR) signaling pathway (AID 720691; active means well fitted activation curve with a large enough effect in the signal ratio in the repeat runs, not every such curve was filed as active; the % refers to the signal ratio); conditions: GR-bla HeLa, beta-lactamase reporter ratio, 18 h; activation: at 62.4 µM (top of the series)
Procedure, shortened: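 Measures GR pathway activation through a GRE-beta-lactamase reporter stably integrated in HeLa cells, with 18 h compound treatment at 37 C and fluorescence detection using a FRET substrate.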
On the % scale 0 is the no-effect control and ±100 the full control effect.

CCc1ccc(O)c(C(C)(C)C)c1
inactive: Potency [1] | Potency [2] | Potency [3] | Potency [5] | Potency [6] | Potency [7] | Potency [8] | Potency [9] | Potency [10] | Potency [11] | Potency [12] | Potency [13] | Potency [14] | Potency [15] | Potency [16] | Potency [17]
active: Potency [4] 8.63 µM

Cc1ccc(N)cc1O
inactive: Potency [1] | Potency [2] | Potency [3] | Potency [5] | Potency [6] | Potency [8] | Potency [9] | Potency [10] | Potency [11] | Potency [12] | Potency [13] | Potency [14] | Potency [15] | Potency [16] | Potency [18]
active: Potency [4] 17.2 µM

O=C(O)CCn1c2c(c3ccccc31)C[C@H](NS(=O)(=O)c1ccc(F)cc1)CC2
inactive: Potency [1] | Potency [2] | Potency [3] | Potency [4] | Potency [5] | Potency [6] | Potency [7] | Potency [8] | Potency [9] | Potency [10] | Potency [11] | Potency [12] | Potency [13] | Potency [14] | Potency [15] | Potency [16]

Nc1ncnc2c1ncn2[C@@H]1O[C@H](COP(=O)(O)O)[C@@H](O)[C@H]1O
inactive: Potency [1] | Potency [2] | Potency [3] | Potency [5] | Potency [6] | Potency [7] | Potency [8] | Potency [9] | Potency [10] | Potency [11] | Potency [12] | Potency [13] | Potency [14] | Potency [15] | Potency [16] | Potency [18]

C=CC(=O)OCCOCC(CC)(COCCOC(=O)C=C)COCCOC(=O)C=C
active: Potency [1] 28.4 µM | Potency [2] 80.2 µM | Potency [17] 22.8 µM
inactive: Potency [3] | Potency [4] | Potency [5] | Potency [6] | Potency [7] | Potency [8] | Potency [9] | Potency [10] | Potency [11] | Potency [12] | Potency [13] | Potency [14] | Potency [15] | Potency [16]

NCCCCCCNCCCCCCN
inactive: Potency [1] | Potency [2] | Potency [3] | Potency [4] | Potency [5] | Potency [6] | Potency [7] | Potency [8] | Potency [9] | Potency [10] | Potency [11] | Potency [12] | Potency [13] | Potency [14] | Potency [15] | Potency [16] | Potency [18] | Potency [17]

CCN1CCN(c2cc(-c3ccc(F)cc3)c3c(n2)CCCCCC3)CC1
inactive: Potency [1] | Potency [2] | Potency [3] | Potency [4] | Potency [5] | Potency [6] | Potency [7] | Potency [8] | Potency [9] | Potency [10] | Potency [11] | Potency [12] | Potency [13] | Potency [14] | Potency [15] | Potency [16] | Potency [18]

CCCCN(CCCC)CCC(O)c1cc2c(Cl)cc(Cl)cc2c2cc(C(F)(F)F)ccc12 (configuration not stated)
inactive: Potency [1] | Potency [2] | Potency [3] | fluorescence, relative to Rose Bengal [5] 0.511% [at 18.6 µM] | fluorescence, % of fluorescein control [6] 0.0229% [at 18.6 µM] | fluorescence, % of triamterene [7] -0.234% [at 18.6 µM] | fluorescence, % of fluorescent control [8] 0.217% [at 18.6 µM] | fluorescence, % of fluorescein [9] -0.0754% [at 18.6 µM] | fluorescence, % of fluorescent control [10] -0.0401% [at 18.6 µM] | activity change [11] -0.0209% [at 18.6 µM, stronger effect = higher value] | fluorescence, % of fluorescent control [12] 0.212% [at 18.6 µM] | fluorescence, % of Rose Bengal [13] 0.0098% [at 18.6 µM] | fluorescence, % of fluorescent control [14] -0.0142% [at 18.6 µM] | fluorescence, % of fluorescein control [15] -0.0465% [at 18.6 µM] | fluorescence, % of fluorescent control [16] 0.0481% [at 18.6 µM] | Potency [18]

CCCCCCCC/C=C\CCCCCCCC(=O)NCc1ccc(O)c(OC)c1
active: Potency [4] 11.9 µM
inactive: Potency [1] | Potency [2] | Potency [3] | Potency [5] | Potency [6] | Potency [7] | Potency [8] | Potency [9] | Potency [10] | Potency [11] | Potency [12] | Potency [13] | Potency [14] | Potency [15] | Potency [16]

C=CC(=O)OCCC#N
inactive: Potency [1] | Potency [2] | Potency [3] | Potency [5] | Potency [6] | Potency [7] | Potency [8] | Potency [9] | Potency [10] | Potency [11] | Potency [12] | Potency [13] | Potency [14] | Potency [15] | Potency [16] | Potency [18]

COc1cccc(CCc2ccccc2OCC(CN(C)C)OC(=O)CCC(=O)O)c1 (configuration not stated)
inactive: Potency [1] | Potency [2] | Potency [3] | Potency [5] | Potency [6] | Potency [7] | Potency [8] | Potency [9] | Potency [10] | Potency [11] | Potency [12] | Potency [13] | Potency [14] | Potency [15] | Potency [16]

CCCCCCC(C)Nc1ccc(Nc2ccccc2)cc1 (configuration not stated)
active: Potency [4] 30.6 µM | Potency [17] 43.6 µM
inactive: Potency [1] | Potency [2] | Potency [5] | Potency [6] | Potency [7] | Potency [8] | Potency [9] | Potency [10] | Potency [11] | Potency [12] | Potency [13] | Potency [14] | Potency [15] | Potency [16]

Clc1ccccc1CN1CCc2sccc2C1
inactive: Potency [1] | Potency [2] | Potency [3] | Potency [5] | Potency [6] | Potency [7] | Potency [8] | Potency [9] | Potency [10] | Potency [11] | Potency [12] | Potency [13] | Potency [14] | Potency [15] | Potency [16]
active: Potency [4] 26.6 µM
